# TIM10 inh = growth inhibitors of isogenic TIM10 control yeast, primary screen, counter-screen for tim10-1 yeast inhibitor project, luminescence, uHTS; 330,000 compounds, 1.4% hits; S. cerevisiae TIM10 strain growth, BacTiter-Glo luminescence, 24 h; AID 463195, 2010; inhibition, % at 10 µM;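 active = inhibition of 40% or more at the single tested concentration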;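 note: wild-type TIM10 isogenic control strain grown at permissive 25 °C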
# Calb FLC = C. albicans growth inhibition with fluconazole, primary screen, CaCi-2 strain, Alamar Blue fluorescence. growth inhibition, % (test concentration not listed). AID 1979, 2009. 300,000 compounds, 0.57% hits. C. albicans CaCi-2 (fluconazole-resistant clinical isolate) + fluconazole, 48 h;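 active = growth inhibition above about 58% in most replicates, limit read from the data, passing the limit was not always enough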;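 note: all wells also contain fluconazole at 8 µg/ml as a sub-toxic cotreatment; 0% = median of DMSO wells and 100% = median of geldanamycin control wells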
# tim23-1 inh = growth inhibitors of tim23-1 mutant yeast, primary screen, luminescence, uHTS; S. cerevisiae tim23-1 growth, BacTiter-Glo luminescence, 24 h; inhibition, % at 20 µM; 330,000 compounds, 1.3% hits; AID 463212, 2010;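 active = growth inhibition of the mutant yeast at or above 50%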;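 note: temperature-sensitive mutant grown at 25 °C; plate controls were DMSO-treated mutant yeast for no effect and medium wells lacking yeast for full effect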
# PfHsp90 yeast 2 = growth inhibition of PfHsp90-expressing yeast, primary screen, antimalarial PfHsp90 inhibitor project, S. cerevisiae, BacTiter-Glo luminescence, single point, set 2. BacTiter-Glo ATP, 48 h; yeast lacking PDR1 and PDR3 efflux regulators. inhibition, % at 9.4 µM. 310,000 compounds, 0.32% hits;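 active = every replicate shows inhibition above about 80%, whatever the replicate mean, limit read from the data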;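 note: 0% = DMSO neutral controls and 100% = 20 µM radicicol positive controls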
# tim10-1 inh = growth inhibitors of tim10-1 mutant yeast, primary screen, luminescence, uHTS; inhibition, % at 20 µM; S. cerevisiae tim10-1 ts strain growth, BacTiter-Glo, 24 h; 330,000 compounds, 2.2% hits; AID 463190, 2010;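 active = inhibition of at least 40%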;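 note: mutant grown at 25 °C; 0% = DMSO wells with yeast and 100% = wells holding no yeast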
# SKKanGAS inh = S. pyogenes SKKanGAS growth inhibitors in kanamycin, primary screen, streptokinase expression inhibitor project, SKKanGAS strain, BacTiter-Glo luminescence. 6 h. inhibition, % at 7.5 µM. 300,000 compounds, 1.3% hits;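 active = mean replicate score, as percent of positive control median, at least 50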;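 note: strain carries kanamycin resistance gene driven by streptokinase promoter and grows in 40 µg/ml kanamycin; loss of luminescence reflects streptokinase promoter inhibition or plain growth inhibition; 0% = median of DMSO wells and 100% = positive control at its reference dose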
# tim10-1 conf = growth inhibitors of tim10-1 mutant yeast, confirmation, single concentration, luminescence, S. cerevisiae; shares compounds with tim10-1 inh; AID 463213, 2010; 7,400 compounds, 56% hits; S. cerevisiae tim10-1 ts strain growth, BacTiter-Glo, 24 h; inhibition, % at 20 µM;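 active = inhibition of yeast growth at or above a set limit in either of two repeat tests at 20 µM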;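 note: tim10-1 mutant grown at permissive 25 °C to find synthetic lethal compounds; 0% = DMSO yeast wells and 100% = medium wells without yeast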
# tim10 confirm = growth inhibitors of wild-type TIM10 yeast, confirmation, counter-screen for tim10-1 synthetic lethality project, single concentration, luminescence, S. cerevisiae; shares compounds with TIM10 inh; S. cerevisiae tim10 strain growth, BacTiter-Glo luminescence, 24 h; inhibition, % at 10 µM; 4,600 compounds, 63% hits; AID 463215, 2010;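 active = inhibition of yeast growth at or above a set limit in either of two replicates at 10 µM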;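 note: this counterscreen used the strain with wild-type TIM10; 0% = yeast with DMSO and 100% = medium wells lacking yeast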
# An asterisk follows results filed as active; . = not tested or not shown. An excerpt weighted towards active compounds, which were near 4.7% of everything screened.
SMILES,TIM10 inh,Calb FLC,tim23-1 inh,PfHsp90 yeast 2,tim10-1 inh,SKKanGAS inh,tim10-1 conf,tim10 confirm
CCN(CC)S(=O)(=O)c1ccc(NC(=O)COC(=O)CNC(=O)C2CCCCC2)cc1,-5.2,.,9.4,12.2,-2.5,.,.,.
N/C(CCS(=O)(=O)c1ccc(Cl)cc1)=N\OC(=O)c1ccccc1Cl,51.4*,4.1,41.8,4.2,61.7*,-4.0,70.7*,50.5*
CCCn1c(SCC(=O)Nc2ccccc2C(=O)OC)nc2c1c(=O)n(C)c(=O)n2C,46.5*,15.2,31.0,3.7,60.4*,-0.3,45.1*,46.4*
COc1ccc(C(=O)/C(=C\c2ccco2)N2C=CC=CC2=C(C#N)C#N)cc1,59.5*,26.3,31.0,13.0,52.5*,-0.1,40.8*,52.8*
CC1C/C(=C/c2ccncc2)C(=O)/C(=C/c2ccncc2)C1 (stereo not given),84.1*,1.2,-7.9,97.6*,43.8*,0.1,39.0*,89.2*
c1ccc2c(CSc3nnc(-c4ccncc4)o3)cccc2c1,-9.4,62.2,18.5,.,11.8,-1.2,.,.
Cc1noc(/C=C/c2cccnc2)c1[N+](=O)[O-],56.5*,21.3,43.7,-31.9,54.7*,3.9,57.2*,74.9*
CC(=O)C(Sc1nc(N(C)C)nc(N(C)C)n1)C(=O)Nc1ccccc1 (stereo not given),96.7*,34.3,27.8,6.0,40.0*,-10.0,23.2,15.9
O=C1CS/C(=N/N=C/c2ccccc2)N1Cc1ccco1,-9.4,-0.5,12.9,8.9,-15.0,-1.6,.,.
COc1cc(OC)cc(C(=O)NNC(=O)C2CCCC2)c1,-20.6,1.8,7.2,16.7,-16.7,-5.1,.,.
Cc1ccccc1NC1=C/C(=N\S(=O)(=O)c2cccs2)c2ccccc2C1=O,66.7*,33.7,22.8,-13.9,81.7*,90.2*,77.0*,53.7*
CC(=O)Oc1ccc(/C=C2\N=C(C3CCCCC3)OC2=O)cc1,55.6*,3.0,44.4,-21.1,45.5*,-2.8,46.4*,40.7*
CC1CCCN(C(=O)c2ccc(NS(=O)(=O)c3cccc([N+](=O)[O-])c3)cc2)C1 (stereo not given),13.6,1.0,11.5,2.9,5.6,5.9,.,.
COc1ccc(-n2nc(C(=O)NCC(=O)N3CCCC3)c3ccccc3c2=O)c(OC)c1,-3.0,-1.0,14.4,-5.3,18.1,-3.6,.,.
CCCc1cc(-c2nc(-c3ccc(Cl)cc3)cs2)ccn1,51.1*,9.8,29.6,-3.9,46.5*,-9.0,44.8*,43.1*
COc1cccc(CN(c2ccccc2C(=O)O)S(=O)(=O)c2ccc(C)cc2)c1,.,.,.,-40.6,.,.,.,.
O=C(Nc1ccon1)Nc1ccc(Cl)cc1Cl,29.7,33.6,28.3,-4.5,33.4,18.3,.,.
O=C(Cn1nnc(-c2ccccc2)n1)OCc1ccccc1,-0.4,-7.6,8.8,-17.5,25.4,-2.6,.,.
Cc1nccn1-c1cc(C(C)(C)C)nc2c(-c3ccccc3)cnn12,53.8*,10.5,49.9,-2.4,50.4*,-7.2,48.1*,54.7*
COc1ccc(/C=N/NC(=O)c2cc3c(OC)ccc(OC)c3[nH]2)cc1O,3.1,3.8,14.1,-3.2,18.1,-0.7,.,.
CCNc1nc(NCC)n2c(SCC(=O)Nc3ccc(C)cc3Br)nnc2n1,4.9,.,13.3,.,9.4,.,.,.
Cc1ccc(-c2cc(N)n3nc(-c4ccc(C)cc4)cc3n2)cc1,-9.5,-2.0,4.7,.,-7.4,12.1,.,.
